Sfp inh = qHTS Assay for Inhibitors of Bacillus subtilis Sfp phosphopantetheinyl transferase (PPTase); 4'-phosphopantetheinyl transferase ffp (Bacillus subtilis), Q9F4F7; 310,000 tested, 3.5% active; AID 1490, 2009; Potency, µM, usual class: inhibitors; Biochemical Sfp PPTase activity, qHTS;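 also: the enzyme is Sfp with the accession as filed and its product quenches rhodamine fluorescence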
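Step 1, compound plus 15 nM Sfp-PPTase, 15 min, room temperature. Step 2, add rhodamine-CoA (5 uM) and BHQ-2-YbbR (12.5 uM). Step 3, read 525/598 nm fluorescence at 0 and 30 min.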
HP1b binding inh = HTS for Inhibitors of HP1-beta Chromodomain Interactions with Methylated Histone Tails. Potency, µM (highest dose often 114 µM), usual class: inhibitors. 390,000 tested, 0.56% active. AID 540317, 2011. AlphaScreen HP1-beta / biotin-H3K9me3 peptide binding. Chromobox protein homolog 1 (Homo sapiens), P83916; also: nearly all actives have a fitted effect of over 70% in size
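AlphaScreen: HP1-beta (50 nM) preformed 30 min with biotin-H3(1-18)K9me3 peptide (50 nM) in PBS pH 7.4, 0.01% Tween-20. Compound added for 30 min at RT, then streptavidin donor/nickel chelate acceptor beads (10 ug/mL) for 30 min.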
BAZ2B inh = qHTS Assay for Inhibitors of BAZ2B | Bromodomain adjacent to zinc finger domain protein 2B (Homo sapiens), Q9UIF8 | AlphaScreen BAZ2B-H3K14Ac peptide displacement | Potency, µM (doses to about 114 µM), actives largely listed as inhibitors | 360,000 tested, 4.4% active | AID 504333, 2011; also: nearly all actives have a fitted effect of over 60% in size
Target sequence (Q9UIF8 whole entry, looked up, the tested form may be a part): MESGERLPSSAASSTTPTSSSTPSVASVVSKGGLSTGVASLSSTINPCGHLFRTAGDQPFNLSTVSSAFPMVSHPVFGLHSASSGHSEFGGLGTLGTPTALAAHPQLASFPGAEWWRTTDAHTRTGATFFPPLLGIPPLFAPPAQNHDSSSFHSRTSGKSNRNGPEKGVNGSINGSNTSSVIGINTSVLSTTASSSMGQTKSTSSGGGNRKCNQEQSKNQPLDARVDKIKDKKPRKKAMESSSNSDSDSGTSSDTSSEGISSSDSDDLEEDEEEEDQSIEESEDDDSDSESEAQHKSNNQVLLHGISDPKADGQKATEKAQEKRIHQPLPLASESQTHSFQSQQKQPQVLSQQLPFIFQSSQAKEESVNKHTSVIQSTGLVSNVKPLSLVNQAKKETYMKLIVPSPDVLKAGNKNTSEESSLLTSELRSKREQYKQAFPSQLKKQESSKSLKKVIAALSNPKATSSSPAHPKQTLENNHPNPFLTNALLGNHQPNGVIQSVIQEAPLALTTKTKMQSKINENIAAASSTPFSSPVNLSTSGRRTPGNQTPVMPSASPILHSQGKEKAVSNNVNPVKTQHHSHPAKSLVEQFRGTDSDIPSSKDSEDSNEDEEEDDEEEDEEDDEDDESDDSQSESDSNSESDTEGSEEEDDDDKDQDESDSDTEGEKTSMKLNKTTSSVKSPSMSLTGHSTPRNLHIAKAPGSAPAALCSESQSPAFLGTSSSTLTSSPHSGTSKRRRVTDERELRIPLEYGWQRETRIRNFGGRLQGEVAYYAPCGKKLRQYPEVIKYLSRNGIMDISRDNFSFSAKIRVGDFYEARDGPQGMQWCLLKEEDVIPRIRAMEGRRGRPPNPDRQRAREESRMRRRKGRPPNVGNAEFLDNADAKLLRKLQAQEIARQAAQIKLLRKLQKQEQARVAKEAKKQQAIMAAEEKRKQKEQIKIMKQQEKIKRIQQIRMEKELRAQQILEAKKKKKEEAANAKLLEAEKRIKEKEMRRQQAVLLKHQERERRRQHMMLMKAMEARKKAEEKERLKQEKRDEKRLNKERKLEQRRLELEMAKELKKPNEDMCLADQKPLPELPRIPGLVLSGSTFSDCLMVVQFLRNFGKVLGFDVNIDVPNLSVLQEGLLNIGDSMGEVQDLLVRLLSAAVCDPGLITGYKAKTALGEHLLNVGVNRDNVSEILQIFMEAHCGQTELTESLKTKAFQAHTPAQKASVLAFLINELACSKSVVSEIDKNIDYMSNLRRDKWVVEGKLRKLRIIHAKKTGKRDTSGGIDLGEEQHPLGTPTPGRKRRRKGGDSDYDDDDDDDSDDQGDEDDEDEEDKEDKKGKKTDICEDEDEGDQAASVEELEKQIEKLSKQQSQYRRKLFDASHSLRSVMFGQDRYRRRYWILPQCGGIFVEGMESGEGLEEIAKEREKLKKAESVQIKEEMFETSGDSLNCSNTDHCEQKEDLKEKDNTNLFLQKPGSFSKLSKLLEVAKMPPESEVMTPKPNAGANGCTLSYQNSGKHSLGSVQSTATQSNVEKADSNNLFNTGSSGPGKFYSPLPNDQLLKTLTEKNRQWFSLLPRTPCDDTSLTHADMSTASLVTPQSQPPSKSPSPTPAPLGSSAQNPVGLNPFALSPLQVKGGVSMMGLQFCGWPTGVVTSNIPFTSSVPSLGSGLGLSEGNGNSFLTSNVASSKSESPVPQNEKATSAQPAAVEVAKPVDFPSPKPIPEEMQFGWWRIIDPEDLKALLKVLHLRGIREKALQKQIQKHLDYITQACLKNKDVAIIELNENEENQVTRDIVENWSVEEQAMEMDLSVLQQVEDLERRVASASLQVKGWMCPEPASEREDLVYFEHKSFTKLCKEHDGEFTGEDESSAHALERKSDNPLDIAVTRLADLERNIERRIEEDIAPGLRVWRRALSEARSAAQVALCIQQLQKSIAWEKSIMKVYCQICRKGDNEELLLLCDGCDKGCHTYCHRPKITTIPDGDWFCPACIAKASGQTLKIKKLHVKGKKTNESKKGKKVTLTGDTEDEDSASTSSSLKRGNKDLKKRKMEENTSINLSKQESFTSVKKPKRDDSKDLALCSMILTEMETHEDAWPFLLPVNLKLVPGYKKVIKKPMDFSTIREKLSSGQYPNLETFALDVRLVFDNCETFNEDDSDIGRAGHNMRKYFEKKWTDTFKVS
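BAZ2B 50 nM plus b-H3(5-23)K14Ac 50 nM, PBS pH 7.4/0.01% Tween-20, 30 min RT; compound added (max 110 uM), 30 min RT; streptavidin donor/Ni-chelate acceptor beads 10 ug/mL final, 20 min dark; AlphaScreen read.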
PLK1 PBD block = qHTS for Inhibitors of PLK1-PDB (polo-like kinase 1 - polo-box domain): Primary Screen. Serine/threonine-protein kinase PLK1 (Homo sapiens), P53350. Plk1 PBD binding of FITC phosphopeptide, fluorescence polarization. Potency, µM, actives largely listed as inhibitors. 360,000 tested, 2.8% active; also: series mostly up to about 57 µM; nearly all actives have a fitted effect of over 65% in size
JMJD2A Tudor inh = qHTS Assay for Inhibitors of JMJD2A-Tudor Domain; Lysine-specific demethylase 4A (Homo sapiens), O75164; AlphaScreen JMJD2A-Tudor / H3K4me3 peptide binding; Potency, µM (doses to about 114 µM), actives largely listed as inhibitors; 390,000 tested, 4.4% active; AID 504339, 2011; also: nearly all actives have a fitted effect of over 50% in size
G9a inh = qHTS Assay for Inhibitors of Histone Lysine Methyltransferase G9a; G9a H3K9 monomethylation, AlphaScreen, 2 h; Potency, µM (doses to about 102 µM), usual class: inhibitors; 350,000 tested, 8.8% active; AID 504332, 2011; also: nearly all actives have a fitted effect of over 75% in size
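Methyltransferase reactions run at room temperature for 2 h (20 nM enzyme, 500 nM biotin-H3K9 peptide, 20 uM SAM) after a 15 min compound preincubation; product detected by AlphaScreen beads and anti-H3K9me1 antibody.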
Numbers stand for hits; - = inactive; ? = inconclusive; . = no result shown; [ ] = another dose, or the depositor's remark. Sampled rows, rich in hits. Any-hit rate of the full collection: about 12%. Calls follow the shape of the dose curve; as a rule, active = well fitted curve in the direction sought with a large enough effect; inconclusive = small, poorly fitted or top-dose-only effect, or another doubt; inactive = no such curve, though single readings can be large; an effect the other way counts as inactive or inconclusive.

SMILES	Sfp inh	HP1b binding inh	BAZ2B inh	PLK1 PBD block	JMJD2A Tudor inh	G9a inh
CN(C)/N=C/c1c(O)ccc2ccccc12	-	?	45µM	-	56µM	10µM
Cc1cc(C(=O)CSc2nnnn2C)c(C)n1-c1ccc2c(c1)OCCO2	45µM	-	?	-	?	?
COc1ccc(OCCCN2CCCC(C)C2)cc1 (stereo not drawn)	-	?	-	-	-	7.08µM
CC1CCN(S(=O)(=O)c2cc(C(=O)Nc3ccccn3)ccc2Br)CC1	.	-	-	-	-	-
Cc1ccccc1C(=O)Nc1nnc(SCc2cc(=O)c3c(C)ccc(C)c3[nH]2)s1	.	-	56µM	.	-	-
CCC(=O)c1cc(Br)ccc1OCC(=O)N1CCN(S(=O)(=O)c2ccccc2)CC1	.	-	.	-	-	.
COc1ccc(-c2nc3c(c4c2C[C@H](c2ccccc2)OC4)CN(C(=O)c2cc(I)ccc2F)CC3)c(C)c1	-	.	.	.	.	.
COC(=O)[C@@H](NCc1ccc(OC)c(B(O)O)c1)C(C)C	.	-	.	-	-	.
OC[C@H]1O[C@H](n2cnc3c(N[C@H]4CCC[C@@H]4O)ncnc32)[C@H](O)[C@@H]1O	.	.	.	.	.	-
CN1CCN(C2CN(Cc3ccc(F)cc3)S(=O)(=O)C2)CC1 (stereo not drawn)	.	.	.	-	.	.
COc1cc(C)c(C(=O)Oc2cc(C)c(C(=O)O)c(O)c2C)c(OC)c1C	-	-	-	37.7µM	-	?
CCc1ccc(NC(=O)N(Cc2c[nH]c3ccccc23)C2CCCCCC2)cc1	.	-	.	.	-	-
O=C1C=CC2=C3c4cc(O)c(O)cc4C[C@@]3(O)COC2=C1	32µM	.	.	.	.	.
CC(=O)N(CCC(c1ccco1)C(C)C)Cc1ccc(Cl)cc1 (stereo not drawn)	-	-	-	-	-	-
O=C(CSc1nnc(C2CCCCC2)n1Cc1ccccc1)NCc1ccco1	-	?	-	27µM	28µM	?
COc1ccc2c(c1)OCC(Cc1ccc(OC)c(O)c1)C2=O (stereo not drawn)	-	.	.	.	.	-[2.33 µM]
Cc1ccc(Nc2c(-c3ccc(N(C)C)cc3)nc3ccccn23)cc1	.	?	-	.	7.9µM	?
Cc1ccc(C(=O)[C@@H]2[C@H]3C4COC(O4)C(=O)[C@@H]3[C@H]3C=Cc4ccccc4N32)cc1 (stereo partly drawn)	-	.	.	.	.	.
Cc1ccc(S(=O)(=O)N2CC3(C)CN(S(=O)(=O)c4ccc(C)cc4)CC(C)(C2)C3=O)cc1	-	-	-	-	-	-[12.7 µM]
CC(NC(=O)Cn1cccc1)c1ccccc1 (stereo not drawn)	-	-	-	-	-	?
O=C(/C=C/c1ccco1)NCCc1ccccc1	-	-	-	-	-	45µM
O=C1C2C(C(=O)N1/N=C/c1cc([N+](=O)[O-])c(O)cc1O)C1C=CC2C12CC2 (stereo not drawn)	?	-	?	?	50.1µM	56.2µM
COc1ccccc1C(=O)N/C(=C/c1ccco1)C(=O)Nc1cccc(C(=O)O)c1	50.1µM	-	?	-	79.4µM	?
COc1ccc(N2CCN(Cc3nnc(-c4cccc(Br)c4)o3)CC2)cc1	.	?	44.7µM	.	79.4µM	11.2µM
CCOc1cc(N2CCOCC2)c(OCC)cc1NC(=O)CN1CCC(Cc2ccccc2)CC1	-	25µM	32µM	-	22µM	50µM
SMILES	Sfp inh	HP1b binding inh	BAZ2B inh	PLK1 PBD block	JMJD2A Tudor inh	G9a inh
CCOC(=O)Cn1nc(-c2ccccc2)c2cnc3ccc(OCC)cc3c21	.	-	.	.	-	-
S=c1[nH]nc(COc2ccccc2)n1/N=C/C(Cl)=C/c1ccccc1	56µM	?	?	24µM	?	-[0.501 µM]
COc1ccccc1NC(=O)c1oc2ccccc2c1NC(=O)c1ccccc1C(F)(F)F	.	-	-	.	-	-
Fc1ccc(-n2c(-c3ccc4ccccc4n3)n[nH]c2=S)cc1Cl	-	-	-	-	-	?
CCOc1ncccc1C(=O)Nc1cc(S(=O)(=O)N2CCCCC2)ccc1OC	.	-	-	-	-	10µM
COc1cccc(C2c3c(ncn(-c4cccc(C#N)c4)c3=N)Oc3ccc4ccccc4c32)c1 (stereo not drawn)	.	.	.	.	79µM	.
